Measurements published in PubChem BioAssay (NCI).
This is part of a sample that, as a whole, favours compounds with a hit. Of some 83,000 tested, about 20% had one in any assay.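 Single-dose data. Exposure time 48 hours. Values below 10 considered active.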 Active and inactive are the calls of the source.

These molecules were tested on NCI-H23 lung (assay: NCI-60 one-dose screen, 48 h (100 = growth as untreated, 0 = no growth, -100 = all killed)). Conditions: 10 µM unless noted.

Q: With O=C(Nc1ccc(Cl)cc1)C1=NCCCCN1 as the molecule, how does the growth read?
A: 92% (inactive)

Q: Fc1ccc(/C=C/c2cc(/C=C/c3ccc(F)cc3)n(-c3cc(F)cc(F)c3)n2)cc1 was tested. Which growth did it give?
A: 98.3% (inactive)

Q: How did the growth turn out when Nc1n[nH]c2cccc(C#Cc3cccc(C(=O)Nc4ccc(Cl)c(C(F)(F)F)c4)c3)c12 was run?
A: 59.1% (inactive)

Q: With CC/C(=C(/c1ccc(Cl)cc1)c1ccc(OCCN2CCCCCC2)cc1)c1ccccc1 as the molecule, how does the growth read?
A: 77.5% (inactive)

Q: COC(CCP(=O)(c1ccccc1)c1ccccc1)(C(=O)c1ccccc1)c1ccccc1 (centres undefined) was tested. Which growth did it give?
A: 77.3% (inactive)

Q: For CC(=O)CC(=O)c1ccccc1.[Cu+2], which growth is on record?
A: 97.1% (inactive)

Q: With CN1CCN(Cc2ccc(NC(=O)c3cncc(C#Cc4cnc(N)c5ccc(C#N)cc45)c3)cc2C(F)(F)F)CC1 as the molecule, how does the growth read?
A: -22% (active)

Q: How did the growth turn out when CNC(=O)c1cc(Oc2ccc3nc(NC(=O)NC(C)C)sc3c2)ccn1 was run?
A: 87.5% (inactive)

Q: Which growth does the source give for N/C(=N\c1nc2ccccc2s1)NC(=O)Nc1ccccc1 here?
A: 54.7% (inactive)

Q: With CCOC(=O)/C(=C\c1ccccc1Cl)P(=O)(OCC)OCC as the molecule, how does the growth read?
A: 46.6% (inactive)

Q: Which growth does the source give for O=C(/C=C/c1ccc(Cl)cc1)c1ccc(-n2cc(CN3CCN(c4cc5c(cc4F)c(=O)c(C(=O)O)cn5C4CC4)CC3)nn2)cc1 here?
A: 85.4% (inactive)

Q: Which growth does the source give for COc1cc2cc(Oc3ccc(NC(=O)Nc4ccc(Cl)c(Cl)c4)cc3)c(C)nc2cc1OCCN1CCCCC1 here?
A: 107% (inactive)

Q: Which growth does the source give for CCN(CC)CCN1C(=O)c2c(c(C)c3c(oc4cc(OC)ccc43)c2C)C1=O here?
A: 95.9% (inactive)

Q: With Cn1ncc(CC(=O)O)c1-n1nnc2cc(Cl)ccc2c1=O as the molecule, how does the growth read?
A: 102% (inactive)
